# Inconclusive results are not listed. The source made the active and inactive calls. Calls follow the shape of the dose curve; as a rule, active = well fitted curve in the direction sought with a large enough effect; inconclusive = small, poorly fitted or top-dose-only effect, or another doubt; inactive = no such curve, though single readings can be large or run the other way.
# Assay: Confirmation Concentration-Response Assay for Inhibitors of Tau Fibril Formation, Total Fluorescence Counterscreen for Fluorescence Polarization
# Settings: Alexa594-tau K18 total fluorescence counterscreen, interference, tau K18 with P301L mutation; series mostly up to 100 µM; fluorescence change, negative = quenching: at the top concentration
# Source text: NIH Molecular Libraries Probe Production Network [MLPCN] NIH Chemical Genomics Center [NCGC] MLPCN Grant: X01 MH083262-01 Assay Provider: Carlo Ballatore, University of Pennsylvania NCGC Assay Overview: The microtubule-associated protein tau is an abundant protein in the axons of neurons that stabilizes microtubules. With its ability to modulate microtubule dynamics, tau contributes directly or indirectly, to key structural and regulatory cellular functions. Particularly important is the influence tau exerts on axonal transport, which allows signaling molecules, trophic factors and other essential cellular constituents to travel along the axons. Under pathological conditions, tau becomes sequestered into insoluble aggregates called neurofibrillary tangles. This phenomenon is believed to have pathological consequences by promoting axonal transport deficits that ultimately lead to synaptic dysfunction and neuronal loss. To identify inhibitors of tau aggregation, a heparin-induced tau fibril formation assay was used that employed a recombinantly expressed fragment of tau, K18 (Q242-E372), bearing a P301L mutation (Gustke et al. 1994; Hong et al. 1998). […] Total fluorescence (555 nm excitation and 632 nm emission) was measured to identify fluorescent or absorbent compounds at this wavelength. Such compounds may be artifacts that interfere with the Alexa 594 Tau fluorescence polarization assay. Gustke, N., B. Trinczek, et al. (1994). "Domains of tau protein and interactions with microtubules." Biochemistry 33(32): 9511-22. Hong, M., V. Zhukareva, et al. (1998). "Mutation-specific functional impairments in distinct tau isoforms of hereditary FTDP-17." Science 282(5395): 1914-7. Li, W. and V. M. Lee (2006). "Characterization of two VQIXXK motifs for tau fibrillization in vitro." Biochemistry 45(51): 15692-701. von Bergen, M., S. Barghorn, et al. (2001). "Mutations of tau protein in frontotemporal dementia promote aggregation of paired helical filaments by enhancing local beta-structure." J Biol Chem 276(51): 48165-74.
# For screening, 2 uL/well human K18 P301L (15 uM unlabeled and 0.24 uM Alexa 594-labeled tau final concentrations) in reagent buffer (100 mM sodium acetate pH 7) was dispensed into black solid 1536-well plates (Grenier) using a solenoid-based dispenser. Following transfer of 23 nL compound or DMSO vehicle by a pin tool, 2 uL/well heparin (20 uM final concentration) in reagent buffer was added and the plate centrifuged 15 s at 1000 RPM. Plates were incubated 6 hr at 37 C and then 1 uL/well ThT (30 uM final concentration) was added. After a 1 hr ambient incubation, the plates were read by an Envision (Perkin Elmer) to monitor Alexa 594 FP (555 nm excitation and 632 nm emission). Keywords: NIH Roadmap, MLPCN, MLI, MLSMR, NCGC, qHTS, tau, tauopathies, Alzheimer's disease, fibril, neurodegeneration, aggregation
Structure (SMILES),"fluorescence change, negative = quenching",Potency
Cn1ncc(Cl)c1C(=O)Nc1cccc(Cl)c1,8.4% (inactive),
O=C(Nc1nc2ccc(S(=O)(=O)N3CCCC3)cc2s1)c1ccc(F)cc1,-1.76% (inactive),
COc1ccc2oc(-c3ccc(NC(=O)c4ccc(N5CCOCC5)c([N+](=O)[O-])c4)cc3)nc2c1,-3.8% (inactive),
Cc1ccc(N(C)S(=O)(=O)c2nnc(NC(=O)C3CCCCC3)s2)cc1,4.56% (inactive),
COC(=O)c1ccccc1NC(=O)CSc1nc2sc3c(c2c(=O)[nH]1)CCCC3,1.44% (inactive),
Cc1ccc(C(=O)Nc2nc(=O)n(C(=O)C3CC3)s2)cc1,12.3% (inactive),
Cc1ccc(N2C(=O)SC(Cc3ccccc3)C2=O)cc1 (stereo not given),14.2% (inactive),
COc1ccc2c(c1)c(CC(=O)N1CCOCC1)c(C)n2C(=O)c1ccc(Cl)cc1,-5.26% (inactive),
Cc1cccc(NC(=O)c2c(NC(=O)c3ccccc3)sc3c2CCCC3)c1,-10.3% [at 57.1 µM] (inactive),
O=C(CSc1nc2scc(-c3ccco3)c2c(=O)n1-c1ccccc1)N1CCOCC1,-2.9% [at 57.1 µM] (inactive),
CCOC(=O)c1nn(-c2ccccc2)c(=O)c2c(N)sc(C)c12,-20.4% [at 57.1 µM] (inactive),
COc1cccc(/C=C2/SC(=S)N(CC(=O)Nc3nccs3)C2=O)c1,-19.7% [at 57.1 µM] (inactive),
O=C(O)CN1C(=O)/C(=C/c2ccc(-c3cccc(Cl)c3)o2)SC1=S,-10.4% (inactive),
O=C(Cc1ccccc1)Nc1sc2c(c1C(=O)Nc1cccc(Cl)c1)CCCC2,-7.93% [at 57.1 µM] (inactive),
O=C(Cn1c(=O)c(CNc2ccccc2)cc2cc3c(cc21)OCCO3)Nc1ccccc1Cl,-14.4% (inactive),
CC(C)C(C)NC(=O)CSc1nc2scc(-c3ccco3)c2c(=O)n1-c1ccccc1 (stereo not given),24.5% (inactive),
CCOC(=O)c1nn(-c2ccc(C)c(C)c2)c(=O)c2c(N)scc12,-15.5% [at 57.1 µM] (inactive),
COC(=O)c1nn(-c2ccc(OC)cc2)c(=O)c2c(N)sc(C)c12,-0.76% (inactive),
O=C(Cc1ccccc1)Nc1sc2c(c1C(=O)Nc1ccc(Cl)cc1)CCOC2,-16.6% [at 57.1 µM] (inactive),
CCOC(=O)c1nn(-c2ccc(OC)cc2)c(=O)c2c(N)scc12,,inactive

Structure (SMILES),"fluorescence change, negative = quenching",Potency
COc1ccc(CNC(=O)Cn2nc(C)n3cccc3c2=O)cc1,-6.66% (inactive),
NCCc1ccc(O)c(O)c1,-17.2% (inactive),
CCN(c1ccccc1)S(=O)(=O)c1nnc(NC(=O)C(C)(C)C)s1,-3.33% (inactive),
Cc1ccc(NC(=O)c2c(NC(=O)Cc3ccccc3)sc3c2CCCC3)cc1,-4.68% [at 57.1 µM] (inactive),
CN(c1ccccc1)S(=O)(=O)c1nnc(NC(=O)COc2ccccc2)s1,-11.1% (inactive),
CC(C)(C)c1ccc(NC(=O)N2CCN(c3ccc([N+](=O)[O-])cn3)CC2)cc1,-1.23% (inactive),
Cc1nc2ccccc2oc1=O,11.2% (inactive),
Nc1cc(-c2ccncc2)c[nH]c1=O,0.824% (inactive),
Cc1ccc(S(=O)(=O)N(C)c2nc3ccccc3[nH]c2=S)cc1,7.27% (inactive),
CCOC(=O)c1nn(-c2ccccc2)c(=O)c(C#N)c1C,4.66% [at 57.1 µM] (inactive),
O=C(Nc1ccccc1)Nc1ccccc1,-10.9% (inactive),
COc1cc(/C=N/N=C2/NC(=O)C(CC(=O)O)S2)ccc1OCc1ccc(Cl)cc1 (stereo not given),22.5% (inactive),
Cc1sc(N)c2c(=O)n(-c3ccccc3)ncc12,-11.4% [at 57.1 µM] (inactive),
NC[C@@H](O)c1ccc(O)c(O)c1,-7.44% (inactive),
COC(=O)c1c(N)sc2c1C(C(=O)OC)CC2 (stereo not given),-4.91% [at 57.1 µM] (inactive),
CCOC(=O)c1ccc(-n2nc(C(=O)OCC)c3csc(N)c3c2=O)cc1,-11.1% [at 57.1 µM] (inactive),
CC1CCc2c(sc(NC(=O)Cc3ccccc3)c2C(=O)Nc2ccc(Cl)cc2)C1 (stereo not given),-0.241% [at 57.1 µM] (inactive),
COc1ncc(-c2ccccc2)cc1N,-2.67% [at 57.1 µM] (inactive),
Cn1sc(NC(=O)c2ccccc2)nc1=O,4.66% [at 57.1 µM] (inactive),
Cc1[nH]c(=O)c(C#N)cc1-c1ccncc1,2.45% (inactive),
